A selection: hits, their analogues and other compounds. The true share with any hit is near 4.7%.
D1 potentiator: Potentiators of Human D1 Dopamine Receptor: qHTS; D(1A) dopamine receptor (Homo sapiens), P21728; HEK293 TREx D1 cells, calcium flux, dopamine EC20 potentiation; potentiation, % at 10 µM; 0.036% of 360,000 active; AID 504651, 2011; in the data active = potentiation above about 30%; note: 0% is about no effect
Target sequence (P21728 whole entry, looked up): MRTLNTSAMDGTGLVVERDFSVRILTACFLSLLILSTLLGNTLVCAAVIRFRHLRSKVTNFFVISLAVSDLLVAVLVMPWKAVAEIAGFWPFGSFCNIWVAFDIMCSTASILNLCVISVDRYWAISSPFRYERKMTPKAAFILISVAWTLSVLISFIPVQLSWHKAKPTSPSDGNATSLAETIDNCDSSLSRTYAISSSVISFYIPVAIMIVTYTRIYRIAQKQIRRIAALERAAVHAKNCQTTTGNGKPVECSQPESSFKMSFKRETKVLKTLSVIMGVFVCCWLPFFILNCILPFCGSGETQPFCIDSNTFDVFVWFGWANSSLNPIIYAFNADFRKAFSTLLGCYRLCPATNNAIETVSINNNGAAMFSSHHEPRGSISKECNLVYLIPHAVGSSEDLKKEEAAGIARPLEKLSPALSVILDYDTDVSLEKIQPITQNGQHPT
D1 agonist: Allosteric Agonists of the Human D1 Dopamine Receptor: qHTS | activation, % at 2 µM | 1% of 360,000 active | HEK293 T-REx D1 cells, calcium flux, agonist mode | D(1A) dopamine receptor (Homo sapiens), P21728 | AID 504660, 2011; note: 0% is about no effect
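Inducible HEK293 T-REx D1 cells, force-coupled to calcium signalling, were plated at 4000 cells/well with tetracycline and held overnight at 30 C. After no-wash calcium dye loading, compound-evoked calcium rise over 180 s flagged agonists.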
TRHR PAM: qHTS for Small Molecule Agonists and Allosteric Enhancers of Human TRH Receptor: Primary Screen for Enhancers; 0.66% of 360,000 active; enhancement, % at 2 µM; Thyrotropin-releasing hormone receptor (Homo sapiens), P34981; TRHR cells, fluo-8 calcium fluorescence, EC20 TRH enhancement; in the data active = enhancement above about 30%; note: 0% is about no effect
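TRHR-expressing cells loaded with fluo-8 calcium dye were read kinetically (ex 480/em 530) during compound addition, then stimulated with an EC20 of TRH (10 nM final). Enhancement of the Gq-mediated intracellular calcium response was scored.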
TRHR ag: qHTS for Small Molecule Agonists and Allosteric Enhancers of Human TRH Receptor: Primary Screen for Agonists; 0.18% of 360,000 active; activation, % at 2 µM; TRHR cells, calcium flux fluo-8, FDSS agonist mode; AID 493084, 2011; note: 0% is about no effect
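Read-out: compound-evoked intracellular calcium rise in TRHR cells, fluo-8 dye, kinetic FDSS fluorescence at 1 s/cycle following a 10-cycle baseline. Cells cultured overnight before dye loading (30 min–1.5 h, RT).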
D1 antag: Antagonist of Human D 1 Dopamine Receptor: qHTS | HEK293 TREx D1 cells, calcium flux, dopamine EC80; hits give low values | activity change, negative = inhibition, % at 10 µM | D(1A) dopamine receptor (Homo sapiens), P21728 | 3.2% of 360,000 active; in the data active = activity change below about -30%; note: % is set by controls: 0 for no effect and ±100 for the full control effect
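Allosteric or orthosteric antagonism assessed as attenuation of the calcium response to EC80 dopamine, added 180 s after compound, in induced HEK293 Trex D1 cells loaded with no-wash calcium dye.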
Starred values were filed as active, the others as inactive; ! = a repeat was not active. Cut-off read from the data, not from the text of the source, unless noted: active = activation above about 30%; inactive = the rest.

Results for Cc1cccnc1NC(=O)CCNS(=O)(=O)c1ccc2c(c1)c(=O)n(C)c(=O)n2C ?
D1 potentiator: -1; D1 agonist: -3; TRHR PAM: 35*; TRHR ag: 0; D1 antag: 4

What do the screens show for `Cc1ccc(N(CCC#N)C(=O)COC(=O)c2ccccc2SCC(=O)N2CCCC2)cc1`?
D1 potentiator: 0; D1 agonist: 0; TRHR PAM: 22; TRHR ag: -1; D1 antag: 30

Results for Cc1cccn2c(=O)c(C(=O)N3CCN(c4ccc(Cl)cc4)CC3)cnc12 ?
D1 potentiator: 3; D1 agonist: -1; TRHR PAM: 6; TRHR ag: 0; D1 antag: -4

What do the screens show for `O=C(C[n+]1cccc2ccccc21)c1ccc(Br)cc1`?
D1 potentiator: -3; D1 agonist: 4; TRHR PAM: -9; TRHR ag: 0; D1 antag: -5

Results for CCOc1nc(C)ccc1-c1noc(CC)n1 ?
D1 potentiator: -2; D1 agonist: 3; TRHR PAM: -4; TRHR ag: 1; D1 antag: -38*

Results for N#C/C(=C\N1CCN(Cc2ccc3c(c2)OCO3)CC1)c1nc2ccccc2s1 ?
D1 potentiator: 2; D1 agonist: 12; TRHR PAM: 2; TRHR ag: 0; D1 antag: -9

What do the screens show for `Cc1ccc(S(=O)(=O)N2CCN(Cc3cc(=O)n4nc(-c5ccccc5Cl)sc4n3)CC2)cc1`?
D1 potentiator: 0; D1 agonist: 1; TRHR PAM: -2; TRHR ag: 0; D1 antag: 2

What do the screens show for `CCOC(=O)c1oc2ccc(S(=O)(=O)n3nc(-c4ccccc4)cc3N)cc2c1C`?
D1 potentiator: -3; D1 agonist: 2; TRHR PAM: -2; TRHR ag: 0; D1 antag: -34*

What do the screens show for `CCOC(=O)Cn1nnnc1CN(Cc1ccccc1)Cc1cc2cc(CC)ccc2[nH]c1=O`?
D1 potentiator: -5; D1 agonist: 2; TRHR PAM: 0; TRHR ag: 0; D1 antag: -39*

Results for CCNC(=O)COC(=O)c1ccc(NS(=O)(=O)c2ccc3c(c2)OCCO3)cc1 ?
D1 potentiator: 4; D1 agonist: 3; TRHR PAM: 16; TRHR ag: 0; D1 antag: -2

Results for Cc1cccc(OCC(=O)N(Cc2ccc(C)o2)C2CCS(=O)(=O)C2)c1 (configuration not stated) ?
D1 potentiator: -2; D1 agonist: 3; TRHR PAM: 0; TRHR ag: -1; D1 antag: -20

What do the screens show for `Cc1ccc(Cl)cc1N1CCN(CC(=O)Nc2ccc(CN3CCCCC3)cc2)CC1`?
D1 potentiator: -8; D1 agonist: 54*; TRHR PAM: 13; TRHR ag: 4; D1 antag: -48*

Results for CCc1nn(CC(=O)NCCCN2CCN(C)CC2)c(=O)c2cc3occc3n12 ?
D1 potentiator: 0; D1 agonist: 2; TRHR PAM: 4; TRHR ag: 1; D1 antag: -37*!

Results for Nc1nc(Cl)c(C=O)c(N2CCCCC2)n1 ?
D1 potentiator: -5; D1 agonist: 2; TRHR PAM: -5; TRHR ag: 0; D1 antag: 9

What do the screens show for `O=C(CSc1nc2ncc(Cl)cc2[nH]1)NCC(=O)Nc1ccc(F)c(F)c1F`?
D1 potentiator: -5; D1 agonist: 1; TRHR PAM: -5; TRHR ag: 0; D1 antag: 1

What do the screens show for `CCOC(=O)C1=NN(C(=O)c2ccc(C)cc2)C(O)(c2ccc(Cl)cc2)C1` (configuration not stated)?
D1 potentiator: 3; D1 agonist: 158*; TRHR PAM: -2; TRHR ag: 49*; D1 antag: -28

Results for CN(C)CCNC(=O)c1cc2c(s1)-c1ccc(Cl)cc1SC2 ?
D1 potentiator: -9; D1 agonist: 16; TRHR PAM: -10; TRHR ag: 5; D1 antag: -48*

What do the screens show for `COc1ccccc1Nc1ccncc1[N+](=O)[O-]`?
D1 potentiator: -4; D1 agonist: 12; TRHR PAM: -3; TRHR ag: -1; D1 antag: -48*

Results for CCCn1cccc(C(=O)Nc2ccc(OC)cc2)c1=O ?
D1 potentiator: -2; D1 agonist: 3; TRHR PAM: 1; TRHR ag: 0; D1 antag: -3

What do the screens show for `CCCNC(=O)c1ccc2c(=O)c(O)c(-c3ccsc3)[nH]c2c1`?
D1 potentiator: -5; D1 agonist: 9; TRHR PAM: 3; TRHR ag: 4; D1 antag: -19

Results for CCOC(=O)c1sc2ncn(CC(=O)Nc3ccc(OC)c(Cl)c3)c(=O)c2c1C ?
D1 potentiator: 1; D1 agonist: 2; TRHR PAM: 3; TRHR ag: 1; D1 antag: -22

How did Cc1ccc(N(C)C(=O)c2cnc(N3CCOCC3)c3ccccc23)cc1C do in these assays?
D1 potentiator: -1; D1 agonist: 0; TRHR PAM: 4; TRHR ag: 0; D1 antag: -37*

What do the screens show for `Cc1oc2ncn(C)c(=O)c2c1C(=O)N1CCN(c2ccccc2)CC1`?
D1 potentiator: -2; D1 agonist: 0; TRHR PAM: 0; TRHR ag: 0; D1 antag: 14

Results for Cc1cccc(Nc2nc3ccccc3s2)c1C ?
D1 potentiator: 5; D1 agonist: 30*; TRHR PAM: -10; TRHR ag: 8; D1 antag: -2

Results for CN1C(=O)c2cccc3c(S(=O)(=O)N4CCCC4C(=O)O)ccc1c23 (configuration not stated) ?
D1 potentiator: 14; D1 agonist: 3; TRHR PAM: 16; TRHR ag: 1; D1 antag: -38*

How did CCC(C)N1C(=O)N(c2cccc(Cl)c2)C(C)(O)CC1(C)C (configuration not stated) do in these assays?
D1 potentiator: -7; D1 agonist: 3; TRHR PAM: -6; TRHR ag: 1; D1 antag: -6

What do the screens show for `COC(=O)Cc1c(C)c2ccc(OCC(=O)N3CCOCC3)cc2oc1=O`?
D1 potentiator: -1; D1 agonist: 1; TRHR PAM: -4; TRHR ag: 1; D1 antag: -32*

Results for Cc1cc(C)c2ccc3c(C)c(C)nc3c2[nH]1 ?
D1 potentiator: -4; D1 agonist: 5; TRHR PAM: 8; TRHR ag: -1; D1 antag: -47*

How did COC/C=C/c1cc(F)c(S(=O)(=O)N2CCN(S(=O)(=O)c3ccc4c(c3)OCCO4)CC2)cc1F do in these assays?
D1 potentiator: 5; D1 agonist: 1; TRHR PAM: -6; TRHR ag: -2; D1 antag: 5

Screens from PubChem.
